# Compounds with a hit are over-represented: about 21% of the library has one in this group of screens.
# NS1 inh: influenza NS1 inhibition; Potency, µM (highest dose often 46.1 µM), for the others: at the highest dose activity, positive = more growth; hit rate 0.4% among 270,000; calls by dose curve; note: potency is the fitted concentration of half-maximal effect; actives are rising curves; nearly all actives have a fitted effect of over 50% in size
#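 In this qHTS, NS1 from influenza A is expressed in budding yeast, where it slows growth. Cells are switched from glucose to 2% galactose medium (pH 6.0, -URA), treated with compound, and growth recovery is read at OD600.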
# Pf growth 96h: P. falciparum growth inhibition at 96 hours. P. falciparum luciferase reporter growth, 96 h. Potency, µM (titrated, usually from 28.7 µM), for the others: at the highest dose activity change, negative = inhibition, actives largely listed as inhibitors. hit rate 6.9% among 320,000. AID 504834; note: potency is the fitted concentration of half-maximal effect; % is set by controls: 0 for no effect and ±100 for the full control effect
#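 Parasite growth measured via integrated firefly luciferase reporter in P. falciparum. Infected erythrocytes at 2% hematocrit, 0.05% parasitemia final were treated 96 hours at 37 C under 5% CO2, and luminescence was read.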
# Shiga inhibitor: inhibitors of Shiga toxin in Vero cells | Vero cells, Shiga toxin protein synthesis inhibition reporter | inhibition, % at 38.7 µM | hit rate 9.2% among 290,000 | AID 2315; in the data active = inhibition mostly above about 28%, no sharp cut-off; inactive = mostly below about 43%; note: 0% is about no effect
# Pf growth 48h: P. falciparum growth inhibition at 48 hours (one generation); hit rate 5.9% among 310,000; P. falciparum luciferase growth in erythrocytes, 48 h; Potency, µM (titrated, usually from 28.7 µM), without a hit: top-dose activity change, negative = inhibition, actives largely listed as inhibitors; note: potency is the fitted concentration of half-maximal effect; % is set by controls: 0 for no effect and ±100 for the full control effect
#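 A one-generation exposure of luciferase-tagged malaria parasites in RPMI 1640/Albumax erythrocyte culture, 37 C and 5% CO2. Inhibition is inferred from decreased luminescence after adding detection reagent.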
# Cycloheximide cs: counter-screen for Shiga toxin inhibitors: cycloheximide protein synthesis inhibition; cell reporter, cycloheximide protein synthesis inhibition counterscreen; max response, %; AID 2314; hit rate 12% among 300,000; in the data active = max response mostly above about 13%, no sharp cut-off; inactive = mostly below about 14%; note: read at 38.3 µM for the half of the compounds with a filed dose; 0% is about no effect
# * marks the source's active call; other numbers are inactive results; i = inactive; ? = inconclusive; / = no result shown; [ ] = another dose, or the depositor's remark. Unless noted, calls come from the whole dose curve; as a rule, active = well fitted inhibition curve with a large enough effect; inconclusive = small, poorly fitted or top-dose-only effect, or another doubt; inactive = no such curve, though single readings can be large or run the other way.
SMILES,NS1 inh,Pf growth 96h,Shiga inhibitor,Pf growth 48h,Cycloheximide cs
O=C(Nc1nc2c(s1)CCCC2)c1cc2n(n1)C(C(F)(F)F)CC(C1CC1)N2 (stereo unspecified),-3.8%,?,40.4,-28.7%,19.0*
Cc1cccc(OCC(=O)Nc2ccc3oc(=O)ccc3c2)c1,-2.6%,-0.9%,17.2,24.3%,14.2
CCN(CC)C(=O)Oc1cc(=O)n(C)c2ccccc12,-2.2%,-16.0%,-2.5,3.0%,-3.6
O=C(Nc1ccc(F)cc1F)c1csc(-c2ccccc2)n1,1.2%,43.4%,69.8*,26.1%,23.5*
CCN(CC)CCNC(=O)c1c(O)c2ccccc2n(Cc2ccccc2)c1=O,-6.7%,4.15µM*,-20.0,11.7µM*,-4.5
CC(C)CCn1cnc2c(sc3nc4c(cc32)CSC(C)(C)C4)c1=O,8.8%,211.2%,42.6*,265.4%,37.8*
C=CCN1C(=O)/C(=c2\sc3nc(=O)c(Cc4ccc(OC)c(OC)c4)nn3c2=O)c2ccccc21,-1.2%,-7.8%,-15.1,-2.2%,-1.1
CC1CC(C)CN(CCCNC(=O)CCNC(=O)Cn2ccc3ccccc3c2=O)C1 (stereo unspecified),4.8%,5.22µM*,29.6,/,-2.0
C[n+]1nc(Nc2cccc3ccccc23)sc1-c1ccc(C(=O)O)cc1,10.0%,8.8%,35.4*,4.2%,17.5*
Cc1cccc(-n2nc3c(c2NC(=O)c2c(F)cccc2F)CS(=O)(=O)C3)c1C,-8.0%,5.7%,-4.1,29.0%,10.2
CC(=O)Nc1ccc(C2(c3ccc(NC(C)=O)cc3)NC(=O)c3ccccc32)cc1,14.2%,46.4%,-8.4,1.31µM*,1.7
O=C(NCc1ccc(F)cc1)c1noc2c1CCCC2,-9.3%,50.3%,50.5,21.9%,20.5*
O=C(CCNC(=O)c1ccc([N+](=O)[O-])cc1)NCCc1ccccc1,8.6%,10.2%,20.6,25.7%,9.6
CC(=Nc1ccc(C)c(C)c1)C1=C(O)CCC1=O,-2.0%,12.9%,140.3*,/,61.4*
COCCCN1CN=C(Nc2nc3ccccc3o2)NC1,/,-4.9%,60.6*,206.5%,40.0*
O=C(NC1CCN(C(=O)Nc2ccc(F)cc2)CC1)c1cccc(F)c1,-0.7%,-0.3%,-12.1,-2.5%,-0.6
CCCc1cc(=O)[nH]c(SCC(=O)c2ccc3c(c2)NC(=O)CO3)n1,4.5%,27.3%,11.1,33.9%,0.4
CN=C(c1ccc(C)cc1)n1c(=S)nc(-c2ccc(C)cc2)n(C)c1=S,-4.7%,?,84.7*,?,43.0*
COc1cc(C=O)ccc1OCC(=O)Nc1ccc2c(c1)OCO2,-2.7%,?,44.1*,9.0%,20.2*
CCOC(=O)C1(CC2CCCCO2)CCN(C(=O)Nc2ccccc2)CC1 (stereo unspecified),4.6%,-3.1%,35.5*,?,28.7*
CCOC(=O)C1=NN(c2ccccc2C)C2=NC(C)=C(C(=O)OC)C(c3cccc(OC)c3)N12 (stereo unspecified),-28.2%,?,3.7,-2.6%,8.2
Cc1ccc(NC(=O)C(=O)NCCc2c[nH]c3ccccc23)c(C)c1,/,16.4%,-8.0,-22.8%,4.1
O=C(Nc1ccc2c(c1)OCCO2)N1CCOCC1,/,i,54.0,396.9%,25.3
COCCN1CC(=O)N2C(c3cccc(OC)c3)c3[nH]c4ccccc4c3C[C@H]2C1=O (stereo partly specified),-2.4%,?,-6.9,11.7µM*,-1.2
CN(C)C(=O)OCc1c(-c2ccccc2)ncc2ccccc12,/,?,/,0.4%,/
SMILES,NS1 inh,Pf growth 96h,Shiga inhibitor,Pf growth 48h,Cycloheximide cs
COc1ccc(C(=O)CC(=O)C(=O)Nc2cccc(C(C)=O)c2)cc1,6.2%,7.1%,24.4,0.2%[0.00184 µM],17.2*
COC(=O)c1ccc(C2C(C#N)=C(N)Oc3cc(N)ccc32)cc1 (stereo unspecified),9.1%,11.7µM*,-15.1,-21.0%,1.7
Cc1c(NS(=O)(=O)c2ccc(Cl)c(C(=O)OC(C)C(=O)NCc3ccco3)c2)c(=O)n(-c2ccccc2)n1C (stereo unspecified),/,-14.9%,9.6,5.1%,-1.7
O=C(CSc1nc(-c2ccco2)cc(C(F)(F)F)n1)NCCN1CCOCC1,-0.5%,?,-3.1,11.8%,-2.4
O=S(=O)(NCCc1ccccc1)c1ccc(S(=O)(=O)N2CCCCC2)cc1,-10.7%,?,-5.2,/,-1.7
COc1ccc(-c2cc(C(F)F)n3ncc(C(=O)Nc4cc(C)on4)c3n2)cc1,1.4%,14.9%,15.1,4.15µM*,27.7*
Cc1cnc(C(=O)OCC(=O)Nc2ncc(Cl)cc2Cl)cn1,/,-8.6%,/,-16.1%,/
O=C(O)Cn1c(=O)oc2cc(S(=O)(=O)NC3CCCCC3)ccc21,1.2%,/,/,/,/
CCCCCC(=O)NC(=S)Nc1ccc(N2CCCCC2)c(Cl)c1,-0.5%,?,-24.6,?,-5.9
